# Data reported in PubChem BioAssay (NCATS).
# The source made the active and inactive calls. Unless noted, the rule behind the calls is not given here.
# Tests used:
# [1] = Immunotoxin (HA22) sensitization/mitigation study. Vehicle arm (PBS) (AID 1159510); note: potency is the fitted concentration of half-maximal effect
# [2] = Immunotoxin (SS1P) sensitization/mitigation study. Vehicle arm (DMEM) (AID 1159513); note: potency is the fitted concentration of half-maximal effect
# [3] = qHTS profiling for inhibitors of Plasmodium falciparum (3D7) proliferation (AID 743322);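 note: infected erythrocytes exposed to compound for 72 h before lysis; 100% = DMSO vehicle wells and 0% = 0.29 µM artemisinin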; conditions: P. falciparum 3D7 proliferation; at 28.7 µM (top of the series) unless noted
# Outline: (§1)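 Erythrocytes infected with P. falciparum (0.3% parasitemia, 2.5% hematocrit) incubated with compounds 72 h at 37 C, 5% CO2. Lysis with saponin/Triton buffer containing SYBR Green I, overnight at room temperature in the dark; DNA fluorescence (485/535 nm) normalised to 0.29 uM artemisinin and DMSO.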
# [4] = qHTS profiling for inhibitors of Plasmodium falciparum (DD2) proliferation (AID 743323); conditions: lower = more inhibition; at 28.7 µM (top of the series) unless noted
# Outline: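 SYBR Green fluorescence (ex 485, em 535 nm) of lysed cultures gives parasite DNA content; wells normalized to artemisinin (0.29 uM) and DMSO controls. Infected red cells: 0.3% parasitemia, 2.5% hematocrit, 72 h, 37 C.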
# [5] = qHTS profiling for inhibitors of Plasmodium falciparum (HB3) proliferation (AID 743324; active = well fitted curve in the direction sought with a large enough effect; inactive = no such curve, though single readings can be large or run the other way;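 note: 100% = DMSO vehicle wells and 0% = artemisinin-treated control wells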); conditions: Plasmodium falciparum HB3 blood-stage proliferation; at 28.7 µM (top of the series) unless noted
# Outline: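 P. falciparum HB3 grown in erythrocytes (0.3% parasitemia, 2.5% hematocrit final) with compound for 72 h at 37 C, 5% CO2. Parasite DNA detected by SYBR Green after saponin/triton lysis overnight; normalized to 0.29 uM artemisinin and DMSO.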
# [6] = qHTS profiling of the MIPE4 collection as inhibitors of Plasmodium falciparum (DD2) proliferation (AID 743345); conditions: P. falciparum Dd2 in erythrocytes, SYBR Green DNA, 72 h; at 28.5 µM (top of the series) unless noted
# Outline: as §1
structure (smiles),measurement,setting,value
COc1ncc(-c2ccc3nccc(-c4ccnnc4)c3c2)cc1NS(=O)(=O)c1ccc(F)cc1F,Potency,[1],0.418 µM (active)
same,Potency,[2],0.235 µM (active)
CCOc1cc(N2CCC(O)CC2)ccc1Nc1ncc2c(n1)N(C)c1ccccc1C(=O)N2C,Potency,[1],13.2 µM (active)
same,Potency,[2],16.6 µM (active)
O=C(Nc1cc(C(F)(F)F)cc(C(F)(F)F)c1)c1cc(Cl)ccc1O,Potency,[1],0.166 µM (active)
same,Potency,[2],0.0662 µM (active)
COc1c(Cl)cc2c([nH]c3cnccc32)c1NC(=O)c1cccnc1C,Potency,[1],inactive
same,Potency,[2],inactive
CC1(C)SCCN(S(=O)(=O)c2ccc(OCC#CCO)cc2)[C@@H]1C(=O)NO,Potency,[1],inactive
same,Potency,[2],inactive
COc1cc(=C2C=c3ccccc3=N2)[nH]c1=Cc1[nH]c(C)cc1C,Potency,[1],0.187 µM (active)
same,Potency,[2],6.62 µM (active)
Cc1ccc(NC(=O)c2ccc(CN3CCN(C)CC3)cc2)cc1Nc1nc(-c2cccnc2)cs1,Potency,[1],20.9 µM (active)
same,Potency,[2],23.5 µM (active)
CC1=C(CO)C(=O)O[C@@H]([C@@H](C)[C@H]2CC[C@H]3[C@@H]4C[C@H]5O[C@]56[C@@H](O)C=CC(=O)[C@]6(C)[C@@H]4CC[C@]23C)C1,Potency,[1],0.0743 µM (active)
same,Potency,[2],3.72 µM (active)
COc1ccc(-c2oc3cc(OC)ccc3c2C(=O)c2ccc(C#N)cc2)cc1,Potency,[1],inactive
same,Potency,[2],inactive
Cc1nnc(C(C)C)n1C1CC2CCC(C1)N2CC[C@H](NC(=O)C1CCC(F)(F)CC1)c1ccccc1 (stereo partly drawn),Potency,[1],inactive
same,Potency,[2],inactive
Cc1cc2c(F)c(Oc3ncnn4cc(OC[C@@H](C)O)c(C)c34)ccc2[nH]1,Potency,[1],14.8 µM (active)
same,Potency,[2],14.8 µM (active)
Cc1ccc(C(=O)Nc2cccc(C(F)(F)F)c2)cc1-c1ccc2nc(NCCN3CCOCC3)ncc2c1,Potency,[1],14.8 µM (active)
same,Potency,[2],13.2 µM (active)
Cc1ccc(-c2ncn(-c3ccc(Nc4nccc(-c5cccc(N6CCOCC6)c5)n4)cc3)n2)cn1,Potency,[1],0.0264 µM (active)
same,Potency,[2],0.0235 µM (active)
Cc1c(CN2CCN(C(=O)C(C)C)CC2)sc2c(N3CCOCC3)nc(-c3cnc(N)nc3)nc12,Potency,[1],0.0935 µM (active)
same,Potency,[2],0.0469 µM (active)
COc1ccc(OC)c(-c2nnc3ccc(-c4ccc(OC)c(O[C@@H]5CCOC5)c4)nn23)c1,Potency,[1],8.33 µM (active)
same,Potency,[2],8.33 µM (active)
CCc1cc(-c2n[nH]c(C)c2-c2ccc3c(c2)OCCO3)c(O)cc1O,Potency,[1],16.6 µM (active)
same,Potency,[2],2.64 µM (active)
CN(C)C(=O)c1ccc(S(=O)(=O)c2ccc(NC(=O)[C@@](C)(O)C(F)(F)F)c(Cl)c2)cc1,Potency,[1],1.66 µM (active)
same,Potency,[2],inactive
CCN1CCN(CC(=O)Nc2ccc(-c3cccc4c(=O)cc(N5CCOCC5)oc34)c3sc4ccccc4c23)CC1,Potency,[1],0.935 µM (active)
same,Potency,[2],1.66 µM (active)
COc1cc(Nc2ncc(F)c(Nc3ccc4c(n3)NC(=O)C(C)(C)O4)n2)cc(OC)c1OC,Potency,[1],18.7 µM (active)
same,Potency,[2],16.6 µM (active)
Cc1cccc(C#Cc2ccccc2)n1,Potency,[1],inactive
same,Potency,[2],inactive
O=C(O)[C@@H](c1ccc(OCc2ccc3ccccc3n2)cc1)C1CCCC1,Potency,[1],inactive
same,Potency,[2],inactive
COc1cc(OC2CCN(C)CC2)ccc1Nc1ncc2c(n1)n(C1CCCC1)c(=O)n2C,Potency,[1],10.5 µM (active)
same,Potency,[2],16.6 µM (active)
O=c1cc(CN2CCOCC2)occ1OCCCCCSc1ccnc2cc(C(F)(F)F)ccc12,Potency,[1],20.9 µM (active)
same,Potency,[2],5.9 µM (active)
CC(C)(C(=O)NCC(F)(F)C(F)(F)F)C(=O)N[C@@H]1C(=O)Nc2ccccc2-c2ccccc21,Potency,[1],inactive
same,Potency,[2],inactive
CN1C(=O)C(Cc2c[nH]c3ccccc23)NC1=S (stereo not drawn),Potency,[1],inactive
same,Potency,[2],inactive
Nc1ccc(C(=O)c2cc3c(ccc4ccccc43)[nH]2)cc1,Potency,[1],0.743 µM (active)
same,Potency,[2],1.18 µM (active)
CN(C)c1ccc(C2Nc3ccc4ccccc4c3C3=C2C(=O)CC(C)(C)C3)cc1Br (stereo not drawn),Potency,[1],11.8 µM (active)
same,Potency,[2],18.7 µM (active)
CC1=C[C@@H]2[C@@H]([C@@H](O)C[C@@]3(C)[C@H]2C[C@@H](C)[C@]3(O)C(=O)CO)[C@@]2(C)Cc3cnn(-c4ccccc4)c3C=C12,Potency,[1],1.66 µM (active)
same,Potency,[2],23.5 µM (active)
CC(C)(C)c1[nH]cnc1C=c1[nH]c(=O)c(=Cc2ccccc2)[nH]c1=O,remaining parasite growth % (stronger effect = lower value),[3],58.1%
same,"activity, percent of control",[4],49.6%
same,"remaining proliferation (% of control), lower = more inhibition",[5],37.2%
same,"parasite growth remaining, % of DMSO control (lower = more inhibition)",[6],41.8% [at 57.5 µM]
same,Potency,[1],0.0074 µM (active)
same,Potency,[2],0.0118 µM (active)
CCOc1ccc(Cc2cc([C@@H]3O[C@H](CO)[C@@H](O)[C@H](O)[C@@H]3O)ccc2Cl)cc1,Potency,[2],inactive
